Consider 27 molecules from PubChem BioAssay AID1851 (National Center for Advancing Translational Sciences (NCATS), 2009).

Among all 16,000 compounds or so, about 5,800 (36%) were called active. Inconclusive results (about 23%) are left out. The list shows a part of the results. Values without a mark were called inactive. Calls come from the whole dose curve; as a rule, active = well fitted curve in the direction sought with a large enough effect; inconclusive = small, poorly fitted or top-dose-only effect, or effect the other way; inactive = no such curve, though single readings can be large or run the other way.
% is set by controls: 0 for no effect and ±100 for the full control effect.

Cytochrome P450 2C19 (Homo sapiens), sequence (P33261 whole entry, looked up): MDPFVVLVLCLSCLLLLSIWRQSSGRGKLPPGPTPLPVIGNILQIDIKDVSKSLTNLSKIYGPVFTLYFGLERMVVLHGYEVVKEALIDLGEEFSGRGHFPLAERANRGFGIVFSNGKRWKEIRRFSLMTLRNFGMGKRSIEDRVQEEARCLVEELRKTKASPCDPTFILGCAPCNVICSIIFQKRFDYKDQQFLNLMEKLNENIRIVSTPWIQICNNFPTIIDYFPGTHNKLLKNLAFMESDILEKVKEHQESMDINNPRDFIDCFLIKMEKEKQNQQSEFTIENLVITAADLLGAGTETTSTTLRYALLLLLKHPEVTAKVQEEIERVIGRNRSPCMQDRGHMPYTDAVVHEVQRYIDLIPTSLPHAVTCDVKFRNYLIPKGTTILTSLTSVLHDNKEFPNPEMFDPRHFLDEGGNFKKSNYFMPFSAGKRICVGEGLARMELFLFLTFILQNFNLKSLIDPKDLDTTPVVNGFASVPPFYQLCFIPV

The experiment addresses Cytochrome P450 2C19 (Homo sapiens) (UniProt P33261). The experiment in a line: Cytochrome panel assay with activity outcomes. Particulars: recombinant CYP, pro-luciferin dealkylation, luminescence, p450-cyp2c19; series mostly up to 57.1 µM; activity, negative = inhibition: at the top concentration.
In the case of `CC(=O)OC[C@@H]1O[C@@H](O/N=C2/C[C@@H](O)[C@@H](O)[C@@H]3[C@@H]4C(=O)N(C[C@@H]5CCCO5)C(=O)[C@H]4CC[C@H]23)[C@H](OC(C)=O)[C@H](OC(C)=O)[C@@H]1OC(C)=O`, the activity, negative = inhibition is -5.2% [at 11.4 µM]. On the same count and under the same terms, to `COc1ccc(C2C(C(=O)N3CCOCC3)CCC(=O)N2c2ccc(OC)cc2)cc1` (configuration not stated) belongs -8.37%. Take `COc1cccc(NC(=O)c2oc3ccccc3c2NC(=O)c2ccc3c(c2)OCO3)c1`: the AC50 is 3.55 µM (active). On to `Cc1ccc(-c2cccc(OC(=O)c3ccccc3F)c2)cc1`, for which the AC50 (usually the concentration at which the activity in the assay is half-maximal) was 2.51 µM (active). In the case of `CCCCCCc1nc2ccccc2c(=O)n1NC(=O)c1c(O)c2c(n(CC(C)C)c1=O)CCCC2`, the AC50 is 5.62 µM (active).

Take `Cc1ccc(NC(=O)CN2CCC(NC(=O)Cc3ccccc3)CC2)cc1C`: the AC50 is 0.0178 µM (active). Regarding `CCN(CC)CCOc1ccc2nc(N(C)C)sc2c1`, the “activity, negative = inhibition” value is -20.4%. As to `CCCCOc1ccc(CNn2c(C)nc3ccccc3c2=O)cc1`, the AC50 was 0.112 µM (active). On to `C[C@H]1[C@@H](O)[C@@H](C)\C=C/C=C\C=C/C=C\C=C/C=C\C=C/[C@@H](O[C@H]2O[C@@H](C)[C@@H](O)[C@@H](N)[C@@H]2O)C[C@@H]2O[C@](O)(C[C@@H](O)C[C@@H](O)[C@@H](O)CC[C@@H](O)C[C@@H](O)CC(=O)O[C@H]1C)C[C@@H](O)[C@H]2C(=O)O` (stereo in doubt), for which the activity, negative = inhibition was 96.2% [at 25.6 µM]. With `O=c1c(-c2ccccc2)nc2cnc(N3CCOCC3)nc2n1C1CC1`, the “activity, negative = inhibition” value was -27.1%. Take `C=C(NC(=O)C(=C)NC(=O)c1csc(C2=N[C@@H]3c4csc(n4)[C@@H]4NC(=O)c5csc(n5)[C@@H]([C@](C)(O)[C@H](C)O)NC(=O)[C@@H]5CSC(=N5)/C(=C/C)NC(=O)[C@@H]([C@H](C)O)NC(=O)c5csc(n5)[C@]3(CC2)NC(=O)[C@@H](C)NC(=O)C(=C)NC(=O)[C@@H](C)NC(=O)[C@@H]([C@@H](C)CC)N[C@H]2C=Cc3c([C@H](C)O)cc(nc3[C@@H]2O)C(=O)O[C@H]4C)n1)C(N)=O`: the activity, negative = inhibition is 15.8% [at 25.6 µM]. On to `COC(=O)C1=C(C)NC2=C(C(=O)CCC2)C1c1cn(Cc2ccc(Cl)cc2Cl)nc1-c1ccccc1` (configuration not stated), for which the AC50 was 2.24 µM (active).

As for `c1ccc(/C(=N/Nc2nc3ccccc3s2)c2ccccn2)cc1`, the activity, negative = inhibition was -42.9% [at 11.4 µM].

Consider `c1ccc(C2OCC3(CO2)COC(c2ccccc2)OC3)cc1` (configuration not stated), for which the AC50 was 2.51 µM (active). For `CSc1ccc(S(=O)(=O)Nc2ccc3c4c(cccc24)CC3)cc1`, the AC50 was 0.447 µM (active). `Nc1nonc1-c1nc2ccccc2n1Cc1ccc(F)cc1Cl`: the AC50 was 0.0794 µM (active).

Turning to `N=C(N)SCCc1ccncc1`, the “activity, negative = inhibition” value was 9% [at 11.4 µM]. With `CCOC(=O)c1ccc(Cl)c(NC(=O)c2ccc(-c3ccccc3)cc2)c1`, the “activity, negative = inhibition” value is -23.7%. Still for that read-out and setting: in the case of `CC(=NC1CCCCC1)c1ccccc1O` it was 3.59% [at 11.4 µM].

`CN(Cc1ccccc1)Cn1ccnc1`: the AC50 was 2 µM (active). On the same count and under the same terms, to `CCOC(=O)c1cccc(NC(=O)COc2ccc([N+](=O)[O-])cc2)c1` belongs 3.55 µM (active); to `CCOc1nc(NCCc2ccc(OC)c(OC)c2)nc(NC(C)(C)CO)n1`, 6.31 µM (active). `C=CCNCCOCCOc1ccc(C)cc1[N+](=O)[O-]`: the “activity, negative = inhibition” value was -79.6%. In the case of `Cc1ccc(NC(=O)c2cccc(N(C)C)c2)cc1NC(=O)c1ccc(O)cc1`, the “activity, negative = inhibition” value is 42%.

`Cc1ccc(S(=O)(=O)NCCSc2nnnn2C)cc1`: the half-maximal activity concentration (AC50) was 5.01 µM (active).

For the molecule `COc1ccc(Oc2ncc3nc(C)c(=O)n(C)c3n2)cc1`, the “activity, negative = inhibition” value was -36%. Take `O=C1Nc2ccccc2Nc2ncccc21`: the “activity, negative = inhibition” value is -12.3%.
